Source: PubChem BioAssay (National Center for Advancing Translational Sciences (NCATS))
An excerpt weighted towards active compounds, which were near 3.3% of everything screened.
HCV inh = HCV inhibition | Huh7.5.1 HCVcc-Cre infection, luciferase reporter, 44 h | Potency, µM (doses to about 41.8 µM), without a hit: at the top dose activity change, negative = inhibition, usual class: inhibitors | actives 3.4% (n = 340,000) | AID 651820; active = well fitted inhibition curve with a large enough effect; inconclusive = small, poorly fitted or top-dose-only effect, or another doubt; inactive = no such curve, though single readings can be large or run the other way
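A cell-based infection assay in which seeded cells (1,000 per well) receive test compound after 4 h, are inoculated with HCVcc-Cre at approximately 0.5 moi, and are incubated 44 h before luminescence detection.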
VACV Venus inh = vaccinia inhibition (Venus reporter); Vaccinia virus Venus reporter expression, fluorescence; Potency, µM (series often up to 36.5 µM), for the others: top-dose activity change, negative = inhibition, hits mostly inhibitors; actives 0.46% (n = 330,000); calls by dose curve; tested in A549 cells; note: nearly all actives have a fitted effect of over 30% in size
VACV mCherry inh = vaccinia inhibition (mCherry reporter) | Potency, µM (titrated, usually from 36.5 µM), inactives show at the top dose activity change, negative = inhibition, most hits filed as inhibitors | Vaccinia virus mCherry reporter infection, fluorescence | actives 0.63% (n = 310,000); calls by dose curve; tested in A549 cells; note: nearly all actives have a fitted effect of over 35% in size
An asterisk follows results filed as active; i = inactive; ? = inconclusive; . = no result given; [ ] = dose if it differs, or a comment. % is set by controls: 0 for no effect and ±100 for the full control effect; potency is the fitted concentration of half-maximal effect.

SMILES	HCV inh	VACV Venus inh	VACV mCherry inh
Cc1oc2ncnc(N3CCCCC3)c2c1C(=O)N1CCN(c2cccc(C(F)(F)F)c2)CC1	.	5%	-14%
CCN(CC)c1ccc(C(=O)N/N=C/c2ccccc2OC(F)F)cc1	11µM*	.	.
Cc1cccc(OCCNc2cc(N3CCN(C)CC3)ccc2[N+](=O)[O-])c1	?	-1%	i
CCc1c(CN2CCN(c3ccc(F)cc3)CC2)csc1C	.	-2%	-5%
COc1ccc(-c2cc(C(F)(F)F)nc(SCC(=O)Nc3ccc(C(C)=O)cc3)n2)cc1	.	-11%	-22%
COc1ccc(-c2nn(C)c3sc(C(=O)N4CCN(c5cccc(C)c5C)CC4)cc23)cc1OC	.	0%	5%
OC(Cc1ccc2ccccc2n1)c1ccccc1 (stereo not drawn)	.	-7%	-20%
O=C(Nc1ccc2oc(-c3ccc4ccccc4c3)nc2c1)c1cc(Cl)ccc1Cl	.	-12%	0%
c1ccc(N2CCCCC2)c(Nc2nc3ccccc3n3cnnc23)c1	6.3µM*	0%	?
Cc1cccc(NC(=O)NN2CCN(C)CC2)c1C	13%	.	.
CC(=O)NC(c1cccc([N+](=O)[O-])c1)c1ccc2cccnc2c1O (stereo not drawn)	1.8µM*	?	?
COc1ccc(OCCCC(=O)Nc2cc(Cl)ccc2-n2cncn2)cc1	?	12%	-1%
CCCCN(CC)C(=O)CCn1c(=O)c2cccn2c2cccnc21	.	6%	-6%
O=C(CN1C(=O)C2(SCC(=O)N2c2ccc(Cl)cc2)c2ccccc21)NCCc1ccccc1 (stereo not drawn)	.	-11%	-13%
OC1(c2cccnc2)CCN(Cc2ccc3c(c2)CN(Cc2cccc(F)c2F)CCO3)CC1	.	-2%	-16%
Cc1sc2ncnc(N3CCC(C(=O)Nc4cc(S(C)(=O)=O)ccc4Cl)CC3)c2c1C	?	-24%	-10%
O=C(NCc1nnc2n1CCN(Cc1cccc(Cl)c1)CC2)c1cccc(F)c1	.	0%	-5%
COCC(=O)Nc1cc(C(=O)N2CCCC(C(C)=O)C2)cc2nc(-c3ccccc3)n(C)c12 (stereo not drawn)	.	-12%	-11%
C=CCn1c(C)cc(C(=O)CSc2nc3ccccc3[nH]2)c1C	6.3µM*	.	.
CCN1CCc2c(sc(-n3cccc3)c2C(C)NC(=O)Nc2ccc(C(=O)OC)cc2)C1 (stereo not drawn)	.	5%	-12%
COc1cc(Cl)c(C)cc1NC(=O)CSc1ccccc1	?	-3%	-15%
Cn1c(=O)c2ncn(CC(=O)Nc3cccc(-c4nc5ccccc5s4)c3)c2n(C)c1=O	10µM*	-6%	i
N#Cc1c2n(c3c(=O)n(Cc4ccc(Cl)cc4)cnc13)CCCC2	-20%	-16%	.
CN(C)S(=O)(=O)c1cccc(COC(=O)CCNC(=O)c2ccc([N+](=O)[O-])cc2)c1	-5%	.	.
COc1cc(NC(=O)c2nccnc2N)cc(C(=O)Nc2cccc(C(F)(F)F)c2)c1	-18%	?	-16%
SMILES	HCV inh	VACV Venus inh	VACV mCherry inh
N#Cc1ccc(Oc2nc(C#N)cc(-c3ccccc3)n2)cc1	-12%	-21%	-10%
Cc1ccc(Cn2cc(S(=O)(=O)c3ccc(C(C)C)cc3)c(=O)c3cc4c(cc32)OCO4)cc1	-2%	-12%	-8%
CCOP(=O)(Nc1ccc2c(c1)C(=NNC(N)=S)c1ccccc1-2)OCC	11µM*	?	11µM*
CCCOc1ccccc1C(=O)Nc1ccc(S(=O)(=O)N2CCN(C)CC2)cc1	22µM*	.	.
COc1cccc(-c2cc(C(=O)Nc3ccc(N(C)C(C)=O)cc3)c3cc(Br)ccc3n2)c1	11µM*	.	.
CCN(CC(=O)Nc1ccc(S(=O)(=O)N2CCCC2)cc1)CC(=O)Nc1ccccc1C(F)(F)F	11µM*	.	.
Cc1cc(Br)cnc1NC(=S)Nc1ccc(F)cc1F	10µM*	-5%	-17%
NC(=O)COc1ccc(-n2cnnn2)cc1	19%	-10%	i
CCN(N=O)c1ccc(/C=C/c2ccnc3ccccc23)cc1	.	-20%	-27%
C=CCn1c(SCC(=O)NCc2ccco2)nnc1-c1cccc(N(C)C)c1	.	-20%	-14%
CC(=O)N1CCCc2cc(S(=O)(=O)NCc3ccc(N(C)C)cc3)ccc21	.	-16%	-1%
C#CCN1C=CC(=O)[C@@H](OC(=O)Nc2ccc(C)cc2)[C@H]1c1ccccc1Br	-2%	?	-19%
COc1ccccc1-c1sc2cc3c(cc2c1C#CC1(O)CCCCC1)OCO3	?	-21%	i
COC(=O)Cc1ccc(NC(=S)N2CCN(c3cc(Cl)ccc3C)CC2)cc1	10µM*	-13%	-19%
CN(C)c1nc2cc(Cl)ccc2cc1CN(Cc1ccc2c(c1)OCO2)C(=O)c1ccoc1	.	-2%	-9%
COc1ccc(NC(=O)N2CCN(c3ccc([N+](=O)[O-])cc3)CC2)cc1	-7%	-6%	i
O=C(CCN1C(=O)/C(=C\c2ccccc2F)SC1=S)N1CCOCC1	.	13µM*	?
COc1ccc(Cl)cc1Nc1nc(-c2sc(NC(=O)C(C)(C)C)nc2C)cs1	?	-25%	-29%
Cc1nc2ccc(S(=O)(=O)c3ccc4nc(C)[nH]c4c3)cc2[nH]1	4%	6%	.
CCc1ccc(C(=O)OCC(=O)c2c(N)n(CC(C)C)c(=O)n(C)c2=O)cc1	?	-15%	-22%
Cc1[nH]c2ccccc2c1N=Nc1ccccc1F	10µM*	-27%	?
Cc1ccc2nc3c(c(Nc4ccc(C)c(C)c4)c2c1)CCC3	.	-29%	?
C=CCc1c(C)nc2c(OC)cccc2c1Cl	?	-14%	-8%
CC(C)C(=O)N[C@H]1CCC2C3CC=C4C[C@@H](O)CC[C@]4(C)C3CC[C@@]21C (stereo partly drawn)	-18%	-10%	i
CCN(C[C@H]1N[C@@](Cc2ccccc2)(C(=O)OC)[C@H]2C(=O)N(Cc3ccccc3)C(=O)[C@@H]12)S(=O)(=O)c1ccc(C)cc1	7.1µM*	-22%	-16%
SMILES	HCV inh	VACV Venus inh	VACV mCherry inh
CCn1c(=O)c2cc(C(=O)Nc3cc(C)c(Cl)cc3OC)sc2c2ccccc21	.	0%	-2%
O=[N+]([O-])c1ccc(N2CCN(S(=O)(=O)c3ccccc3)CC2)cc1NCc1cccnc1	19%	18µM*	.
COc1ccc(S(=O)(=O)N2CCCCCC2)cc1C(=O)N(C)Cc1ccc(F)cc1	-18%	-21%	i
CCOC(=O)C1=C(COC(=O)c2ccc(OC)c(S(=O)(=O)N3CCOCC3)c2)NC(=O)NC1C (stereo not drawn)	-17%	.	.
O=C(Nc1ccc2c(c1)OCCO2)c1cc2sccc2n1Cc1ccccc1	11µM*	-20%	i
CCCc1nc2ccccc2c(C(=O)OCC(=O)Nc2cccc(S(=O)(=O)N3CCOCC3)c2)c1CC	8.9µM*	.	.
COc1ccccc1CNS(=O)(=O)c1ccc(N2CCCC2)cc1Br	11µM*	-21%	-24%
O=C(Cc1ccc(OCc2ccccn2)cc1)NO	.	-11%	14%
Cc1ccc(NC(=O)c2ccc(CN3CCc4ccccc4C3)cc2)cc1	?	-21%	?
Cc1cc2c(C)cc(=O)[nH]c2cc1NC(=O)CCl	11µM*	.	.
